Measured values from PubChem BioAssay (NCATS).
Results filed as inconclusive are left out. Active and inactive are the calls of the source. Calls follow the shape of the dose curve; as a rule, active = well fitted curve in the direction sought with a large enough effect; inconclusive = small, poorly fitted or top-dose-only effect, or another doubt; inactive = no such curve, though single readings can be large; an effect the other way counts as inactive or inconclusive.

Experiment: qHTS of pediatric cancer cell lines to identify multiple opportunities for drug repurposing: Confirmatory screen for SK-N-MC cells (AID 1347111);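 also: cells exposed to compound for 48 h before the readout; nearly all actives have a fitted effect of over 70% in size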
Settings: SK-N-MC cell viability; series mostly up to 45.9 µM
Method in brief: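 Seed 500-1,000 cells/well; rest 5 h at 37 degrees C. Pin-transfer compounds, 11-point titration. Incubate 48 h. Add CellTiter-Glo, 15 min RT, read luminescence.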
Potency is read from the fitted curve at half-maximal effect.

Row | SMILES | Potency
1 | Cc1csc(-c2nnc(Nc3ccc(Oc4ncccc4-c4ccnc(N)n4)cc3)c3ccccc23)c1 | 0.0261 µM (active)
2 | O=C1NC(=O)C(c2cnc3ccccn23)=C1c1cn2c3c(cccc13)CN(C(=O)N1CCOCC1)CC2 | 14.7 µM (active)
3 | COC(=O)Nc1ccc(-c2nc(N3CCOCC3)c3cnn(C4CCN(C(=O)OC)CC4)c3n2)cc1 | 4.65 µM (active)
4 | CON(C)C(=O)N1N=C(c2cc(F)ccc2F)S[C@]1(CCCN)c1ccccc1 | 0.0093 µM (active)
5 | COc1cc2nccc(Oc3ccc(NC(=O)Nc4cc(C)on4)c(Cl)c3)c2cc1OC | 16.5 µM (active)
6 | COc1cc2c(cc1Cc1cccc(Cl)c1F)c(=O)c(C(=O)O)cn2[C@H](CO)C(C)C | 14.7 µM (active)
7 | CN1N=C(N)c2cn([C@@H]3O[C@H](COP(=O)(O)O)[C@@H](O)[C@@H]3O)c3ncnc1c23 | 3.69 µM (active)
8 | CC(C)n1c(C=C[C@H](O)C[C@H](O)CC(=O)O)c(-c2ccc(F)cc2)c2ccccc21 | 23.3 µM (active)
9 | CN(C(Cc1ccc(OS(=O)(=O)c2cccc3cnccc23)cc1)C(=O)N1CCN(c2ccccc2)CC1)S(=O)(=O)c1cccc2cnccc12 (stereo not drawn) | 2.93 µM (active)
10 | FC(F)(F)c1ccc(C=Cc2nc(COc3ccc(CCCCn4ccnn4)cc3)co2)cc1 | 1.17 µM (active)
11 | CCC(c1ccc(O)cc1)C(CC)c1ccc(O)cc1 (stereo not drawn) | 9.27 µM (active)
12 | Nc1ccn([C@@H]2O[C@H](CO)[C@@H](O)[C@H]2O)c(=O)n1 | 2.61 µM (active)
13 | O=c1[nH]nc(OCCCc2ccc(Cl)cc2)c(NCc2cccnc2)c1Br | 16.5 µM (active)

Experiment: qHTS of pediatric cancer cell lines to identify multiple opportunities for drug repurposing: Confirmatory screen for BT-12 cells (AID 1347112);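 also: viability read after 48 h of compound exposure; nearly all actives have a fitted effect of over 55% in size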
Settings: BT-12 rhabdoid tumor cells, viability; series mostly up to 45.9 µM
Method in brief: (§1)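 Cells (500-1,000/well) rested 5 h, then received compounds for 48 h; metabolically active cells were measured by CellTiter-Glo luminescence. Final concentrations spanned up to 46 µM (MIPE, 11-point) or 0.59 nM-46 µM (NPC, 8-point) in primary screens, 11-point in follow-ups.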

Row | SMILES | Potency
14 | COc1cc2ncnc(Nc3cc(Br)c(O)c(Br)c3)c2cc1OC | inactive
15 | CC[C@H](NC(=O)[C@H](C)NC)C(=O)N1C[C@@H](O)C[C@H]1Cc1c(-c2[nH]c3cc(F)ccc3c2C[C@H]2C[C@H](O)CN2C(=O)[C@H](CC)NC(=O)[C@H](C)NC)[nH]c2cc(F)ccc12 | 18.5 µM (active)
16 | CC(C)CN(C[C@@H](O)[C@H](Cc1ccccc1)NC(=O)O[C@H]1CO[C@H]2OCC[C@H]21)S(=O)(=O)c1ccc(N)cc1 | inactive
17 | CC(C)C[C@H](NC(=O)c1cc2ccccc2s1)C(=O)N1CCN(C(=O)[C@H](CO)NS(=O)(=O)c2ccc(Cl)cc2Cl)CC1 | 0.0037 µM (active)
18 | CNC(=O)[C@H](CC1=CN=C2C=CCC=C12)NC(=O)[C@@H](CC(=O)NO)CC(C)C | 2.61 µM (active)
19 | CN(C)CCN(C)C(=O)c1ccc(NC(=O)Nc2ccc(-c3nc(N4CCOCC4)c4ccn(CC(F)(F)F)c4n3)cc2)cc1 | 18.5 µM (active)
20 | C[C@H](c1ccc(F)cc1CCCC(=O)O)N(c1cc(F)ccc1F)S(=O)(=O)c1ccc(Cl)cc1 | inactive
21 | Cc1ccc2c(c1)C(=O)[C@]1(O)CCN(c3ccccc3)C1=N2 | inactive

Experiment: qHTS of pediatric cancer cell lines to identify multiple opportunities for drug repurposing: Confirmatory screen for LAN-5 cells (AID 1347113); also: nearly all actives have a fitted effect of over 65% in size
Settings: LAN-5 neuroblastoma cell viability; series mostly up to 45.9 µM
Method in brief: as §1

Row | SMILES | Potency
22 | COC(=O)Nc1ccc(-c2nc(N3CCOCC3)c3cnn(C4CCN(C(=O)OC)CC4)c3n2)cc1 | 8.27 µM (active)
23 | CC(C)C[C@H](NC(=O)c1cc2ccccc2s1)C(=O)N1CCN(C(=O)[C@H](CO)NS(=O)(=O)c2ccc(Cl)cc2Cl)CC1 | 23.3 µM (active)
24 | COc1cc2nccc(Oc3ccc(NC(=O)Nc4cc(C)on4)c(Cl)c3)c2cc1OC | inactive
25 | N#CC(=C1Nc2ccccc2S1)c1ccnc(OCc2ccc(CN3CCOCC3)cc2)n1 | inactive
26 | CN(C)CCN(C)C(=O)c1ccc(NC(=O)Nc2ccc(-c3nc(N4CCOCC4)c4ccn(CC(F)(F)F)c4n3)cc2)cc1 | 0.414 µM (active)
27 | CC(C)n1c(C=C[C@H](O)C[C@H](O)CC(=O)O)c(-c2ccc(F)cc2)c2ccccc21 | inactive
28 | C[C@H](c1ccc(F)cc1CCCC(=O)O)N(c1cc(F)ccc1F)S(=O)(=O)c1ccc(Cl)cc1 | inactive
29 | Cc1ccc2c(c1)C(=O)[C@]1(O)CCN(c3ccccc3)C1=N2 | inactive

Experiment: qHTS of pediatric cancer cell lines to identify multiple opportunities for drug repurposing: Confirmatory screen for DAOY cells (AID 1347114); also: nearly all actives have a fitted effect of over 65% in size
Settings: DAOY medulloblastoma cells viability, cytotoxicity qHTS; series mostly up to 45.9 µM
Method in brief: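 Viability measured as metabolically active cells via CellTiter-Glo luminescence following 48 hours of compound exposure, 11-point dilutions in confirmatory testing. 500-1,000 cells/well plated 5 hours before dosing; controls were DMSO and 2.3 µM bortezomib.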

Row | SMILES | Potency
30 | Cc1csc(-c2nnc(Nc3ccc(Oc4ncccc4-c4ccnc(N)n4)cc3)c3ccccc23)c1 | 23.3 µM (active)
31 | Nc1[nH]nc2nnc(-c3c(-c4ccccc4)nn4ccccc34)cc12 | inactive
32 | CC[C@H](NC(=O)[C@H](C)NC)C(=O)N1C[C@@H](O)C[C@H]1Cc1c(-c2[nH]c3cc(F)ccc3c2C[C@H]2C[C@H](O)CN2C(=O)[C@H](CC)NC(=O)[C@H](C)NC)[nH]c2cc(F)ccc12 | 5.22 µM (active)
33 | CN1CCN(c2ncc(-c3cc(Cl)cc(Cl)c3Cl)c(N)n2)CC1 | inactive
34 | CC(C)CN(C[C@@H](O)[C@H](Cc1ccccc1)NC(=O)O[C@H]1CO[C@H]2OCC[C@H]21)S(=O)(=O)c1ccc(N)cc1 | inactive
35 | CC1(COc2ccc3c(c2)ncn3-c2ccc3cccc(N4CCC(N)CC4)c3n2)COC1 | 20.8 µM (active)
36 | CN(C)CCN(C)C(=O)c1ccc(NC(=O)Nc2ccc(-c3nc(N4CCOCC4)c4ccn(CC(F)(F)F)c4n3)cc2)cc1 | 20.8 µM (active)
37 | CC(C)n1c(C=C[C@H](O)C[C@H](O)CC(=O)O)c(-c2ccc(F)cc2)c2ccccc21 | 3.69 µM (active)
38 | CN(C(Cc1ccc(OS(=O)(=O)c2cccc3cnccc23)cc1)C(=O)N1CCN(c2ccccc2)CC1)S(=O)(=O)c1cccc2cnccc12 (stereo not drawn) | inactive
39 | FC(F)(F)c1ccc(C=Cc2nc(COc3ccc(CCCCn4ccnn4)cc3)co2)cc1 | 0.261 µM (active)
40 | Cc1ccc2c(c1)C(=O)[C@]1(O)CCN(c3ccccc3)C1=N2 | inactive
41 | Cc1nn(Cc2ccccc2Cl)c(C)c1CN(C)CC(O)COc1ccc(Cl)cc1 (stereo not drawn) | 23.3 µM (active)
42 | Nc1ccn([C@@H]2O[C@H](CO)[C@@H](O)[C@H]2O)c(=O)n1 | inactive
43 | O=c1[nH]nc(OCCCc2ccc(Cl)cc2)c(NCc2cccnc2)c1Br | 5.22 µM (active)
